The panel holds about 83,000 compounds, 20% with a hit somewhere; the sample as a whole holds those more often.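 Step 1: grow cells in 96-well plates. Step 2: add test compound at a single concentration. Step 3: incubate 48 h. Step 4: record percent growth.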 Values without a mark were called inactive. Activity calls are given as the source filed them. How the source made its calls: active means growth percent below 10; inactive means the rest.
What was measured:
Test in all cases: NCI-60 one-dose screen, 48 h (100 = growth as untreated, 0 = no growth, -100 = all killed)
Details in all cases: 10 µM unless noted
[1] = system: T-47D breast
[2] = system: BT-549 breast
[3] = system: MDA-MB-435 melanoma
[4] = system: SW-620 colon
[5] = system: MCF7 breast
[6] = system: HCT-116 colon
[7] = system: HCC-2998 colon
[8] = system: KM12 colon

Structure (SMILES)	growth [1]	growth [2] [%]	growth [3]	growth [4]	growth [5]	growth [6]	growth [7]	growth [8]
O=C(CCCn1c(=O)c2sc3ccccc3c2n2nnc(-c3ccccc3)c12)NCCc1cnc[nH]1	4.62% (active)	32.3	-49.9% (active)	-11.1% (active)	-47.4% (active)	-86.6% (active)	-42.6% (active)	-7.92% (active)
Cc1nc2scc(-c3ccccc3)n2c(=O)c1CCO	99.6%	116	103%	101%	88.9%	101%	112%	103%
Nc1c(C(=O)Nc2cccc(C(F)(F)F)c2)sc2nc3c(cc12)CCCCC3	-11.6% (active)	25.2	32.7%	58.3%	29.5%	-7.78% (active)	46.9%	35.7%
O=C(Nc1ccc(I)cc1)c1cc([N+](=O)[O-])ccc1O	29.9%	34.3	38.5%	35.2%	18.9%	19.3%	16.1%	21%
NC(=O)c1c(NC(=O)c2ccc(OCC3CCCO3)cc2)sc2c1CCCC2 (stereo unspecified)	80.5%	101	95.8%	110%	101%	90%	113%	66.9%
Cc1ccc(S(=O)(=O)OCC(=O)Nc2ccc(C(=O)O)c(O)c2)cc1	106%	89.2	114%	105%	105%	96.2%	87.6%	110%
CCOC(=O)/C=C\C(=O)NC(N)=O	89.1%	100	106%	107%	96.3%	86.4%	95.2%	106%
Cc1ccc2c(c1)C(C)Cc1c(N(C)C)ncnc1N2C (stereo unspecified)	34.8%	30.6	-6.18% (active)	20.6%	16.9%	19%	58.2%	26.2%
O=C(O)c1ccc(-n2cc(CNc3ccc(C(F)(F)F)cc3)c(-c3ccccc3)n2)cc1	79.2%	99.1	90.8%	98.2%	81.8%	101%	108%	84.7%
CCN(Cc1ccc(CN(CC)C(=O)C(Cl)(Cl)Cl)cc1)C(=O)C(Cl)(Cl)Cl	78.2%	78.3	83.7%	89%	89.2%	56.4%	92.4%	81.5%
COc1cc(CNC(=O)CCSc2nc3ccccc3c(=O)n2Cc2cc(OC)c(OC)c(OC)c2)cc(OC)c1OC	29.3%	48.3	-28.7% (active)	23.9%	15.4%	17%	86%	17.3%
N#Cc1c(NC(=O)c2ccc([N+](=O)[O-])o2)[n+]([O-])c2cc(F)c(F)cc2[n+]1[O-]	118%	203	109%	128%	96.5%	104%	106%	98.9%
CCCC(C(=O)OCC)C(C)OC(=O)OCC (stereo unspecified)	86.6%	115	101%	113%	101%	103%	103%	101%
N#CC1=C(N)n2nc(-c3ccncc3)nc2NC1c1cccc2ccccc12 (stereo unspecified)	66.2%	90.1	88.1%	100%	80.5%	87.9%	105%	97.6%
COc1ccc(OC)c(NC(=O)c2cc(S(=O)(=O)N3CCc4ccccc43)ccc2OC)c1	93.4%	104	96.1%	96.7%	113%	72.2%		111%
Cc1ccc(Cn2c(-c3nonc3N)nc3ccccc32)cc1	74.6%	68.3	-30.8% (active)	28.4%	55.5%	58.2%		31.6%
Cc1ccc(OCCn2c(C)nn(-c3ccc(Cl)cc3)c2=O)cc1	104%	99.8	105%	106%	98.8%	95.5%		117%
OC1CC2c3ccccc3C1c1ccccc12 (stereo unspecified)	111%	108	107%	108%	98.8%	103%		107%
O=S(=O)(NCCNc1cc(-c2cn(-c3ccccc3)nc2-c2ccccc2)ccn1)c1ccc(F)cc1	50.5%	94.8	83.9%	95.4%	86.3%	79.4%	102%	87.3%
CC(=O)N1Cc2ccccc2C(C)Cc2cc(Cl)ccc21 (stereo unspecified)	100%	115	106%	106%	102%	105%	100%	103%
Cn1cc(C=O)c2ccccc21	102%	106	106%	95.1%	99.3%	102%	100%	102%
O=C(Nc1ccc(OCc2nnc(-c3ccc(Cl)cc3)o2)c(F)c1)Nc1ccc(Cl)c(Cl)c1	55.8%	93.6	73.1%	47%	50.3%	29.7%	85.4%	53.7%
CCCCNc1nnc(-c2cc(-c3cc4ccccc4o3)nn2-c2ccccc2)o1	76.7%	96.7	101%	103%	73.8%	89.4%		103%
Cc1ccc(Nc2ncnc3c2sc2ncccc23)cc1	95.9%	111	108%	99.8%	92.8%	106%		105%
CC(CCc1ccccc1)NC(=O)c1n[nH]c(=O)c2ccccc12 (stereo unspecified)	95.8%	98.9	108%	100%	90.7%	97%		109%
COc1ccc(OC)c(C(=O)c2oc3ccc(Br)cc3c2N)c1	37.9%	27.8	-64.7% (active)	16.2%	15.5%	16.8%		30.6%
O=C(CSc1nc(-c2ccc(Cl)cc2)cn1-c1ccc(Cl)cc1)c1ccc(Br)cc1	69.6%	94.1	91.5%	89.3%	83.9%	43.9%		88.5%
COc1ccc(C(=O)N2CCN(C(=O)c3cc(OC)c(OC)c(OC)c3)CC2)cc1OCCCCOc1cc2c(cc1OC)C(=O)N1CCC[C@H]1C=N2	85.4%	115	108%	110%	98.8%	101%		129%
CCN(CC)CCC(=O)c1cccc2ccccc12	85.1%	110	108%	104%	63.9%	109%		103%

Source: PubChem BioAssay (NCI)
